# Source: ChEMBL document CHEMBL3988442, “University of Dundee, Small-Polar-MMV Screening Library” (2021)
# Among all 69,000 compounds or so, about 950 (1.4%) showed an effect of 50% or more. The full list was thinned out, with strong results kept by preference.
# System: Mycobacterium tuberculosis
# Experiment: Cornell M. t heat shock assay; further: in the data most compounds retested in dose-response had high values
# Type: functional, organism-based
# Set-up: dose or concentration left out as unconfirmed
row,Compound,Percent Effect [%]
1,Cc1cc(C(=O)N2CCN(c3nc4c(C(C)C)cccc4s3)CC2)no1,88.51
2,Cc1cnc2cc(C3CCN(C(=O)c4ccncc4)CC3)[nH]c2n1,11.57
3,O=C(O)C(F)(F)F.O=C(O)C(F)(F)F.O=C(c1cccnc1)N1CCC2(CC1)COC(COc1ccccn1)C2 (stereo not drawn),-16.52
4,Cc1nn(C(C)C)c(C)c1NC(=O)c1ccccc1,-7.424
5,CN1C(=O)[C@H](OC(N)=O)[C@@H](C(=O)Nc2ccccc2)C12CCNCC2,31.45
6,Cc1cnn(CC2CN(Cc3nc(-c4ccoc4)no3)CCO2)c1 (stereo not drawn),8.998
7,Cn1cc(CN2CC[C@]3(C[C@H](Oc4ccccn4)CO3)C2)cn1.O=C(O)C(F)(F)F.O=C(O)C(F)(F)F,21.89
8,COc1cccc(CN2C[C@@H]3COC[C@]3(CNC(=O)C3CC3)C2)c1.O=C(O)C(F)(F)F,18.07
9,Cc1cc(CN2CCC(CNC(=O)c3cnc(C)nc3C)C2)[nH]n1 (stereo not drawn),-10.7
10,CNC(=O)NC(=O)CCN1CCN(c2nccs2)CC1,23.87
11,CN1CCN(Cn2nc(-c3cccs3)ccc2=O)CC1,6.699
12,COc1ccc(C)c(NC(=O)NCc2cccc(N(C)C)n2)c1,29.74
13,O=C(N1CCCO1)[C@@]12CCO[C@@H]1CCN(Cc1ccc(F)cc1)C2.O=C(O)C(F)(F)F,-15.72
14,CN(C)c1ncc(-c2cc(C(=O)NCCO)n(CC3CC3)c2)cn1.O=C(O)C(F)(F)F,-4.821
15,Cc1cc(NCc2cccc(C#N)c2)ccc1C(N)=O,-8.044
16,CCCn1cc(NC(=O)c2cccc(CN3CC=CC3)c2)nn1,-7.923
17,O=C(NC1CC1)N1CCC2(CC1)C(=O)NCCN2Cc1ccccc1.O=C(O)C(F)(F)F,5.553
18,CCN(Cc1ccncc1)C(=O)CCn1c(C)cc2ccccc21,10.06
19,CC(Cn1cccn1)NCc1ccc(OCc2ccncc2)cc1 (stereo not drawn),-3.58
20,CCN1CCN(C)C(=O)C12CCN(C(=O)Cc1ccccn1)CC2.O=C(O)C(F)(F)F,3.493
21,Cc1cc(C)n(CC(=O)NC(Cc2ccsc2)c2ccccn2)c(=O)n1.Cl (stereo not drawn),93.95
22,Cc1ccc(NC(=O)C(C)N2CCCN(c3nccs3)CC2)c(C)c1 (stereo not drawn),58.85
23,CCOC(=O)N1CCC(Nc2cc(CC)nc3c(C)c(C)nn23)CC1,-7.891
24,CCc1cc(=O)[nH]c(-n2nc(C3CC3)cc2NC(=O)C2CC2)n1,103.7

row,Compound,Percent Effect [%]
1,CN(C)S(=O)(=O)N1C[C@H]2C[C@H](C(=O)Nc3ccccc3)[C@@H](C1)O2,3.45
2,COC[C@H]1CC[C@@H]2[C@@H](CCN2Cc2ccccn2)O1.O=C(O)C(F)(F)F.O=C(O)C(F)(F)F,-12.12
3,Cc1ccc(CCN2CCC(N(C)Cc3noc(C4CC4)n3)C2)cc1 (stereo not drawn),83.22
4,Cc1cnn(CC2CCCN2Cc2nc3ccccc3n2C)c1 (stereo not drawn),101.1
5,OCC(O)CN1CCc2onc(-c3ccc(C(F)(F)F)cc3)c2C1 (stereo not drawn),97.28
6,Cc1cccc(CN2CC[C@H]3[C@@H]2CC(=O)N3CC2CC2)n1.O=C(O)C(F)(F)F,-9.975
7,CCc1cc(N(C)Cc2[nH]nc3c2CCC3)nc(N2CCOCC2)n1,-16.74
8,O=C(O)C(F)(F)F.c1ncn(Cc2cnc3n2CCN(Cc2ccsc2)CC3)n1,-8.028
9,Fc1ccccc1CC1CCN(Cc2cscn2)CC1,-8.017
10,CO[C@@H]1CCN(C(=O)c2ccsc2)[C@@H]2CN(CC3CC3)C[C@@H]21.O=C(O)C(F)(F)F,9.15
11,O=C(CCc1n[nH]c2c1CCCC2)N1C[C@@H]2CC[C@H](C1)N(CC1CC1)C2,90.59
12,c1ccc(C2CCN(c3cncc(-n4cccn4)n3)CC2)cc1,-1.073
13,Cn1ccnc1-c1ccc(NCCC2COc3ccccc3O2)nn1 (stereo not drawn),44.06
14,Cc1oncc1C(=O)N1C[C@H](OCc2ccccn2)[C@H]2OCCC[C@H]21.O=C(O)C(F)(F)F,-20.31
15,O=C(O)C(F)(F)F.O=C(O)C(F)(F)F.O=C(O)C(F)(F)F.c1cnn(C[C@@H]2C[C@@H]3CN(CC4CC4)CC[C@@H]3N2c2nccs2)c1,-5.195
16,CC(c1ccc(F)c(F)c1)N(C)CCS(=O)(=O)CCC(N)=O (stereo not drawn),53.46
17,Cc1cccc(CN2CCC3(CCN(c4ncccn4)CC3)C2=O)c1.O=C(O)C(F)(F)F,21.29
18,COCCN1CC[C@@H]2OC[C@H](C(=O)NCc3cccs3)C[C@@H]2C1.O=C(O)C(F)(F)F,-7.487
19,CN1CCC(CNC(=O)c2cccc(C(F)(F)F)c2)c2ccccc21 (stereo not drawn),80.18
20,Br.Cc1cc(C)nc(NCCC(=O)NCCn2ccnc2C)n1,-9.93
21,CC(C)C(=O)N1CCC[C@]2(C(=O)N(C)C)CN(c3ccccn3)C[C@@H]2C1.O=C(O)C(F)(F)F,-34.76
22,CCn1ncc2c1C(COC)N(C(=O)c1cscn1)CC2.O=C(O)C(F)(F)F (stereo not drawn),-5.863
23,CC1CCCCN1C(=O)CN1CCN(c2ccc3nncn3n2)CC1 (stereo not drawn),5.269
24,O=C(NCC1CC1)[C@@H]1C[C@@H]2CCN(Cc3ccoc3)C[C@@H]2O1,-11.78

row,Compound,Percent Effect [%]
1,Nc1ncccc1CN1C[C@@H]2CC[C@H](C1)N(CC1CC1)C2=O,-11.72
2,Cc1cc2nc(C(C)C)cc(NC(C)c3nncn3C)n2n1 (stereo not drawn),6.767
3,Cc1nc(C2CCCN2CCc2ccccn2)no1 (stereo not drawn),-5.804
4,CN(C)CCO[C@@H]1CC[C@H]2[C@H]1OCCN2C(=O)c1ccnnc1.O=C(O)C(F)(F)F,-33.17
5,O=C(NCC1CCOC1)Nc1ccc(OCC(F)(F)F)nc1 (stereo not drawn),3.959
6,O=C(CN1CCN(c2ccc3nncn3n2)CC1)NC1CCCC1,59.84
7,CCOc1ccc(CN2CC[C@H]3CC[C@@H](C2)N3)cc1CO,-10.09
8,CCc1nnc2n1CCN(Cc1ncc(-c3ccc(F)cc3)o1)C2,-9.541
9,O=C(CCc1ccsc1)NCC1CCN(c2ccccc2)C1 (stereo not drawn),105.9
10,O=C(CCC1CCCC1)N1CCC(c2cc3ncccc3c(O)n2)CC1,59.08
11,Cc1cccc(NC(=O)c2csc(NCC(C)C)n2)n1,-0.3454
12,Cc1ccc(CCNC(=O)c2cccnc2)o1,80.23
13,Cn1ccc(-c2cc(C(=O)N3CCC(O)CC3)c3ccccn23)n1,65.18
14,O=C(O)C(F)(F)F.c1cc(CN2C[C@H](OCC3CCOCC3)[C@H]3COC[C@H]32)cs1,11.94
15,CN(C)S(=O)(=O)c1ccc(-c2nc(C#N)c(NC3CCCCC3)o2)o1,5.856
16,CN1CCN(CC2CN(CC3CC3)Cc3nccn3C2)CC1.O=C(O)C(F)(F)F.O=C(O)C(F)(F)F.O=C(O)C(F)(F)F (stereo not drawn),-11.65
17,CS(=O)(=O)N1CCOCC2(CCN(c3ccccn3)C2)C1.O=C(O)C(F)(F)F (stereo not drawn),-2.08
18,Cl.O=C(NC1CCCC1)c1cc(C2CCCNC2)n[nH]1 (stereo not drawn),2.974
19,O=C(O)C(F)(F)F.c1csc(CN2CCn3c(Cn4cncn4)cnc3C2)n1,-82.66
20,CC(C)CN1C[C@@H]2CN(C(=O)c3cccn3C)C[C@@H]2C1=O,1.08
21,Cn1cccc1CN1CCc2ncnc(-c3cccnc3)c2CC1,-25.32
22,CCCc1cncnc1N1CCC(NCc2ccncc2)CC1,4.573
23,CC(C)c1cc(C(=O)NCC2CCCN(C(C)C)C2)n(C)n1.Cl (stereo not drawn),-0.8268
24,Cc1cccc(CN2C[C@@H]3COC[C@]3(COc3cccnc3)C2)n1.O=C(O)C(F)(F)F.O=C(O)C(F)(F)F.O=C(O)C(F)(F)F,-8.53

row,Compound,Percent Effect [%]
1,COc1ccccc1CN1C[C@@H]2COC[C@]2(COCc2ccncc2)C1.O=C(O)C(F)(F)F.O=C(O)C(F)(F)F,-12.91
2,CCOCC1CN(Cc2ccoc2)Cc2nn(C)cc21.O=C(O)C(F)(F)F (stereo not drawn),-18.76
3,CC(C)c1ccc(CN2C(=O)C3(CCNCC3)Nc3ccccc32)cc1,76.57
4,Cc1nn(C)c2nc(-c3ccccn3)nc(NC[C@@H]3CCCO3)c12,93.55
5,Cc1ccc(-c2cc(-c3c(C)nn(CCO)c3C)c(C#N)c(N)n2)cc1,10.03
6,Cc1cccc(CN2CCO[C@H]3[C@@H](OCc4ccncc4)CC[C@@H]32)n1.O=C(O)C(F)(F)F.O=C(O)C(F)(F)F.O=C(O)C(F)(F)F,-9.598
7,CCOCC1CN(CC2CCC2)Cc2nnn(CC3CC3)c21 (stereo not drawn),57.51
8,Cc1nn(CC(=O)Nc2cccc(F)c2)c(N)c1C#N,4.908
9,CC(C)n1ccnc1CN1CCOC(CC2CCCCC2)C1 (stereo not drawn),50.37
10,Cl.O=c1c2sccc2nc2n1CCN(Cc1ccccc1C(F)(F)F)CC2,24
11,COc1ccc(OC)c(CN(Cc2ccco2)Cc2[nH]cnc2C)c1.O=C(O)CC(O)(CC(=O)O)C(=O)O,-22.22
12,CCc1c(C)sc2ncnc(N3CC[C@@H](N4CCOCC4)[C@H](O)C3)c12,11.35
13,O=C(Nc1cccnc1)[C@@H]1COC[C@H]2CN(C3CCCC3)C[C@H]21.O=C(O)C(F)(F)F.O=C(O)C(F)(F)F,-37.6
14,CC(C)c1noc(CS(=O)(=O)Cc2nc(C(C)C)no2)n1,-44.125
15,O=C(c1ccoc1)N1CC[C@H]2C[C@@H](c3nnc(C4CC4)o3)O[C@@H]2C1,19.79
16,Cn1cc(-c2csc(N3CCSCC3)n2)cn1,7.511
17,Cn1cccc1C(=O)N1CC[C@@H]2[C@@H]1CC(=O)N2CCN1CCOCC1.O=C(O)C(F)(F)F,-25.84
18,COCCN1C(=O)[C@H]2CC[C@@H]1CN(C(=O)CCc1n[nH]c(C)c1C)C2,8.165
19,CC(=O)c1cc(CN2C[C@H]3CC[C@@H]2CN(S(C)(=O)=O)C3)cs1,74.41
20,CC(=O)N1N=C(c2ccco2)OC1C(=O)N(C)CCc1ccccc1 (stereo not drawn),-2.033
21,COCCN(C/C=C/c1ccccc1)Cc1nccs1,1.581
